“And” between values parts separate entries of the source, which are not always exact repeats. Identical values can stand only once. Counter-ions that a name gives are not always drawn.
Legend:
Test in all cases: cell viability relative to vehicle control; higher = less cytotoxic
Settings in all cases: 10 µM
[1] = test system: K562
How it was run: (§1)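 CRISPR-edited SRSF2 P95 mutant and isogenic wild-type clones of four leukaemia lines were screened against Selleck bioactive, kinase and epigenetic probe libraries, with identity-inconsistent compounds removed. Compounds were acoustically dispensed into 384-well plates at a single 10 µM dose, with 2000 cells in 50 µL medium per well. After 48 h, supernatant was removed and CellTiter-Glo luminescence was read. Viability was expressed as percent of the on-plate DMSO vehicle control, analysed in Genedata Screener.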

[2] = test system: MARIMO
How it was run: as §1

[3] = test system: MOLM14
How it was run: as §1

[4] = test system: OCI-AML2
How it was run: as §1

SMILES	cell viability ([1]; SRSF2 genotype: SRSF2 P95H/wt)	cell viability ([1]; SRSF2 genotype: SRSF2 wt/wt) [%]	cell viability ([2]; SRSF2 genotype: SRSF2 P95H/wt) [%]	cell viability ([2]; SRSF2 genotype: SRSF2 wt/wt) [%]	cell viability ([3]; SRSF2 genotype: SRSF2 P95H/wt) [%]	cell viability ([3]; SRSF2 genotype: SRSF2 wt/wt) [%]	cell viability ([4]; SRSF2 genotype: P95H/wt) [%]	cell viability ([4]; SRSF2 genotype: wt/wt) [%]
COc1ccc(Cl)cc1C(=O)NCCc1ccc(S(=O)(=O)NC(=O)NC2CCCCC2)cc1 [Glyburide (Glibenclamide)]	107% and 98.6%	110	106	120	108	103	98.8	104
COc1cc(N2CCC(N(C)C)CC2)ccc1Nc1ncc(Cl)c(Nc2ccccc2P(C)(C)=O)n1	41.2% and 62.9%	34.2	34	27.2	1.15	3.56	4.59	12.3
CC(C)CCn1c(CN2CCN(C(=O)C3CC3)CC2)nc2c1c(=O)n(C)c(=O)n2C	105% and 116%	112	99.7	102	105	104	114	116
OC[C@H]1O[C@@H](Oc2cc3c(O)cc(O)cc3[o+]c2-c2ccc(O)c(O)c2)[C@H](O)[C@@H](O)[C@@H]1O [Cyanidin-3-O-glucoside chloride]	93.5% and 89%	87.1	91.6	92.6	90.4	91.1	83	86.2
CCN(CC)c1ccc2cc(-c3nc4ccccc4s3)c(=O)oc2c1 [Coumarin 6]	106% and 105%	102	106	112	108	107	101	108
CCC(=O)O[C@H]1[C@H](O[C@@H]2[C@@H](C)[C@H](O[C@H]3C[C@@](C)(OC)[C@@H](O)[C@H](C)O3)[C@@H](C)C(=O)O[C@H](CC)[C@@](C)(O)[C@H](O)[C@@H](C)C(=O)[C@H](C)C[C@@]2(C)O)O[C@H](C)C[C@@H]1N(C)C [Erythromycin estolate]	92.3% and 89.5%	90.4	92.3	105	96.4	95.8	77.5	76.8
O=C(COc1ccc(Cl)cc1)NC1CCC(NC(=O)COc2ccc(Cl)cc2)CC1 (stereo not drawn) [ISRIB (trans-isomer)]	96.3% and 97.5%	100	103	102	107	98.7	99.2	95.9
COc1cc(O)c(CC=C(C)C)c2c1C(=O)CC(c1ccc(O)cc1)O2 (configuration not stated) [Isoxanthohumol]	83.1% and 81.6%	78.3	94.3	82.2	94.7	97.7	93.7	93
O=C(O)COCCN1CCN([C@H](c2ccccc2)c2ccc(Cl)cc2)CC1 [Levocetirizine Dihydrochloride]	99% and 88.4%	101	93.2	107	92.4	99.3	91.7	103
COC(=O)C1=COC(OC2OC(CO)C(O)C(O)C2O)C2C(CO)=CC(O)C12 (configuration not stated)	105% and 104%	109	105	93.2	105	107	98.6	98.7
COc1ccc2cc3[n+](cc2c1O)CCc1cc2c(cc1-3)OCO2 [Berberrubine]	104% and 100%	111	112	98.3	109	109	103	99.1
Cn1c(=O)cc(N2CCC[C@@H](N)C2)n(Cc2ccccc2C#N)c1=O	96.9% and 97.8%	88.7	94	97.1	91.3	98.3	98	101
CCCCCCC1CCC(=O)O1 (configuration not stated)	96.5% and 97.2%	97.8	97.3	101	103	102	96.3	106
CO[C@@H](C(=O)N1Cc2[nH]nc(NC(=O)c3ccc(N4CCN(C)CC4)cc3)c2C1)c1ccccc1	40.2% and 48.7%	34.3	63.3	69.4	14.3	12.9	6.56	19.3
C[C@]12C=CC(=O)C=C1CC[C@@H]1[C@@H]2[C@@H](O)C[C@@]2(C)[C@H]1CC[C@]2(O)C(=O)CO [Prednisolone]	105% and 98.9%	106	101	103	98.5	96.3	91.1	111
Cn1cc(C[C@@H](N)C(=O)O)c2ccccc21 [Indoximod (NLG-8189)]	95.8% and 103%	95.7	98.4	103	103	98.9	102	104
CCCC(=O)Nc1cccc(NC(=O)c2ccccc2Br)c1	92.9%	95.5	97.8	96.5	102	100	95.7	95
C=CC(=O)Nc1cccc(Nc2nc(Nc3ccc(N4CCN(C(C)=O)CC4)cc3OC)ncc2C(F)(F)F)c1 [Rociletinib (CO-1686, AVL-301)]	54.5% and 77.9%	68.3	34.9	29.4	6.76	11.9	10.2	19
CCc1nc(C(N)=O)c(Nc2ccc(N3CCC(N4CCN(C)CC4)CC3)c(OC)c2)nc1NC1CCOCC1 [Gilteritinib (ASP2215)]	89% and 85.7%	91.4	40.9	40.6	4.58	8.89	14.3	21.3
Nc1ncnc2c1ncn2[C@@H]1O[C@H](COP(=O)(O)O)[C@@H](O)[C@H]1O [5'-Adenylic acid]	99.5% and 92.5%	90.4	84	87.2	87.1	89.3	99.6	93.9

SMILES	cell viability ([1]; SRSF2 genotype: SRSF2 P95H/wt)	cell viability ([1]; SRSF2 genotype: SRSF2 wt/wt) [%]	cell viability ([2]; SRSF2 genotype: SRSF2 P95H/wt) [%]	cell viability ([2]; SRSF2 genotype: SRSF2 wt/wt) [%]	cell viability ([3]; SRSF2 genotype: SRSF2 P95H/wt) [%]	cell viability ([3]; SRSF2 genotype: SRSF2 wt/wt) [%]	cell viability ([4]; SRSF2 genotype: P95H/wt) [%]	cell viability ([4]; SRSF2 genotype: wt/wt) [%]
OC[C@H]1O[C@@H](O[C@@H]2OC=C[C@H]3[C@H](O)[C@@H]4O[C@]4(CO)[C@@H]23)[C@H](O)[C@@H](O)[C@@H]1O [Catalpol]	106% and 108%	104	103	115	99.9	105	96.7	106
O=C(O)C(S)=Cc1c[nH]c2ccc(F)cc12	95.6% and 105%	97	109	109	85.2	98.3	106	103
Cc1ccc(NC(=O)c2ccc(CN3CCN(C)CC3)cc2)cc1Nc1nc(-c2cccnc2)cs1 [Masitinib (AB1010)]	6.35% and 18.8%	12.1	72.5	59.7	70.3	67.8	52	52.1
COc1cc2nccc(Oc3ccc(NC(=O)c4cn(C(C)C)c(=O)n(-c5ccc(F)cc5)c4=O)cc3F)c2cc1OC	30.1% and 27.1%	48.2	102	102	27.7	43.7	70.4	80.4
COc1cc2oc(=O)ccc2c(OC)c1C[C@@H](O)C(C)(C)O [Toddalolactone]	106% and 101%	104	102	105	112	106	102	104
CCCc1cc(=O)[nH]c(=S)[nH]1 [Propylthiouracil]	107% and 91.6%	94	93.1	96.5	100	96.8	106	110
CC1(C)[C@@H](O[C@H]2O[C@H](C(=O)O)[C@@H](O)[C@H](O)[C@H]2O[C@@H]2O[C@H](C(=O)O)[C@@H](O)[C@H](O)[C@H]2O)CC[C@]2(C)[C@H]3C(=O)C=C4[C@@H]5C[C@@](C)(C(=O)O)CC[C@]5(C)CC[C@@]4(C)[C@]3(C)CC[C@@H]12 [Diammonium Glycyrrhizinate]	98.9% and 104%	99.1	101	99.7	100	103	101	114
COCC[n+]1c2c(n(Cc3cnccn3)c1C)C(=O)c1ccccc1C2=O [YM155 (Sepantronium Bromide)]	0.4% and 0.35%	0.47	0.69	1.06	0.33	0.32	0.31	0.36
CC(/C=C/C=C(\C)C(=O)O[C@@H]1O[C@H](CO)[C@@H](O)[C@H](O)[C@H]1O)=C\C=C\C=C(C)\C=C\C=C(/C)C(=O)O[C@@H]1O[C@H](CO[C@@H]2O[C@H](CO)[C@@H](O)[C@H](O)[C@H]2O)[C@@H](O)[C@H](O)[C@H]1O [Crocin II]	109% and 106%	99.8	104	110	87.5	104	97.4	106
Cn1cc(C2=C(c3cccc(N)c3)C(=O)NC2=O)c2ccccc21	51.4% and 36.7%	58.5	65.4	86	59.8	72.1	78.8	101
COc1ccc(C[C@@H]2c3cc(Oc4cc(C[C@@H]5c6cc(OC)c(OC)cc6CCN5C)ccc4O)c(OC)cc3CCN2C)cc1 [Neferine]	109% and 107%	99	104	120	106	109	102	102
Cn1cncc1[C@@](N)(c1ccc(Cl)cc1)c1ccc2c(c1)c(-c1cccc(Cl)c1)cc(=O)n2C [Tipifarnib (Zarnestra)]	24.9% and 31.7%	34.7	34.5	32.9	29.9	20.2	19.9	26
C[C@@]12C[C@H](c3ccoc3)O[C@@]13C[C@H](OC3=O)[C@H]1[C@H]2C[C@@H]2C[C@H]1C(=O)O2 [Diosbulbin B]	103% and 104%	102	105	108	108	110	102	101
O=C(O)c1ccc(Nc2ncc3c(n2)-c2ccc(Cl)cc2C(c2c(F)cccc2F)=NC3)cc1	66.5% and 78.8%	68.1	80.4	88.1	51.4	35.4	41.3	38.8
CCN(CC)CC(=O)Oc1ccc(NC(C)=O)cc1 [Propacetamol hydrochloride]	90.2% and 83.3%	86.5	94.2	90.2	93.6	94.7	86.4	96.7
C/C=C(/C)C(=O)O[C@@H]1[C@H](OC(C)=O)c2c(ccc3ccc(=O)oc23)OC1(C)C [Praeruptorin A]	96.7% and 95.2%	100	89.8	101	89	94.8	97.4	104
NNC(=O)c1ccncc1 [Isoniazid (Tubizid)]	106% and 109%	112	101	107	107	106	102	115
N=C(N)N [Guanidine (Aminoformamidine) HCl]	94.2% and 97%	103	104	98.3	97	98.7	102	98.1
Cc1ncc(Cl)cc1NCc1ccc(C(=O)N[C@@H](CC2CCCC2)C(=O)NC2CC2)s1	82.9% and 83.4%	82.1	76.2	94	65	66.1	72.9	71.3

Source: the supplement of paper PMC10981050
